High-throughput results (PubChem BioAssay)
ELG1 genotox – inducers of genotoxicity in HEK293T ELG1-luciferase cells; 330,000 tested, 1.3% active; Potency, µM (series often up to 46 µM), without a hit: at the highest dose activity change, positive = activation, usual class: activators; HEK293T ELG1-luciferase reporter, luminescence, 16 h; note: % of control where 0% means no effect; nearly all actives have a fitted effect of over 60% in size
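DMSO vehicle served as control against compound-treated ELG1-luciferase HEK293T cells; exposure lasted 16 hr at 37 °C and 5% CO2, followed by ONE-Glo luminescence detection after 30 min.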
NPC1 prom act – activates the NPC1 promoter | AID 485313 | Potency, µM (series often up to 9.22 µM), without a hit: top-dose activation, most hits filed as activators | Huh7 NPC1 promoter luciferase reporter, 24 h | 320,000 tested, 2.4% active; note: % of control where 0% means no effect; nearly all actives have a fitted effect of over 60% in size
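Luminescence read-out of NPC1 promoter-driven luciferase in stably transfected Huh7 cells; compounds delivered in DMSO and left 24 h at 37C, 5% CO2, qHTS titration format.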
SMN2 splice enh – enhancers of SMN2 splice variant expression; AID 1458; HEK293 SMN2-luciferase splicing reporter, luminescence, 30-36 h; 210,000 tested, 2.8% active; Potency, µM (titrated, usually from 46.1 µM), for inactives: at the top dose activity change, positive = activation, usual class: activators; note: % of control where 0% means no effect; nearly all actives have a fitted effect of over 55% in size
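qHTS luciferase splicing reporter: luminescence rises when SMN2 exon 7 is included in transfected HEK293 cells. Compound exposure lasted 30-36 h at 37C, with 4.5 mM final sodium butyrate as control, followed by a ONE-Glo read.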
Rab9 prom act – activates the Rab9 promoter; Huh7 Rab9 promoter-luciferase reporter, luminescence, 24 h; AID 485297; 320,000 tested, 2.8% active; Potency, µM (top dose mostly 9.22 µM), without a hit: at the highest dose activation, negative = inhibition, usual class: activators; note: % of control where 0% means no effect; nearly all actives have a fitted effect of over 60% in size
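Luminescence read-out: Huh7 cells stably expressing Rab9-luciferase, treated 24 h with compound at 37 °C, then lysed with luciferase reagent for 10 min at ambient before reading.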
KinaseGlo FLuc – counter-screen: inhibitors of Kinase-Glo firefly luciferase. Q27757. Kinase-Glo luciferase, ATP luminescence, 8 min. Potency, µM (titrated, usually from 38.3 µM), for inactives: at the top dose activity change, negative = inhibition, actives largely listed as inhibitors. 200,000 tested, 0.28% active. AID 1379; note: % is set by controls: 0 for no effect and ±100 for the full control effect; nearly all actives have a fitted effect of over 60% in size
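Compound is pinned into ATP-containing buffer (10 uM ATP, imidazole pH 7.2, 7 mM MgCl2). Kinase-Glo luciferase reagent is then added. Light output is recorded following an 8-min room-temperature incubation.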
FLuc counter – firefly luciferase modulation, counter-screen for miR-21 project; P08659; purified FLuc, Km substrates, luminescence inhibition; Potency, µM (series often up to 57.5 µM), for inactives: at the highest dose activity change, negative = inhibition, hits mostly inhibitors; 360,000 tested, 6.9% active;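 note: plate controls were vehicle for no effect and reference inhibitor for full effect; nearly all actives have a fitted effect of over 55% in size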
Target sequence (P08659 whole entry, looked up): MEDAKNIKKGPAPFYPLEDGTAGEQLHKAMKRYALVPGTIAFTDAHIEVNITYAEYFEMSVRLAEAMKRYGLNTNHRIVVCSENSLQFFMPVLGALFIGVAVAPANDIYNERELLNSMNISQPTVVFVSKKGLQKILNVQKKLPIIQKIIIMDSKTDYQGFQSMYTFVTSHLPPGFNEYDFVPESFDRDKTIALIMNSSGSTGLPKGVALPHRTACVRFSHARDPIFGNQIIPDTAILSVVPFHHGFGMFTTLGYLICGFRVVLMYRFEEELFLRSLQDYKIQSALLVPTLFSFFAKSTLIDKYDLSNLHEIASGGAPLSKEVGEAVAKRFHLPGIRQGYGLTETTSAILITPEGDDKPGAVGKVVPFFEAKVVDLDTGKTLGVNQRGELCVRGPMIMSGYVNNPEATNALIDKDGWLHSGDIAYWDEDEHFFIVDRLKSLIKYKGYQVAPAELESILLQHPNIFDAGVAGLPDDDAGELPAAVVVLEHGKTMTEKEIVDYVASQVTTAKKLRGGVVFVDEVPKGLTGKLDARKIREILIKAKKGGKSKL
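Biochemical qHTS of compounds, final roughly 60 µM downward over six points, against 10 nM purified firefly luciferase using Km concentrations of substrates (10 uM D-luciferin, 10 uM ATP) in Tris acetate pH 7.5 buffer; luminescence output.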
* marks the source's active call; other numbers are inactive results; ? = inconclusive; / = no result given; [ ] = remark or other dose. Shown are actives, neighbours in structure and some others; about 7.4% of the full set was active somewhere. Calls come from the whole dose curve; as a rule, active = well fitted curve in the direction sought with a large enough effect; inconclusive = small, poorly fitted or top-dose-only effect, or another doubt; inactive = no such curve, though single readings can be large; an effect the other way counts as inactive or inconclusive. Potency is the fitted concentration of half-maximal effect.

SMILES	ELG1 genotox	NPC1 prom act	SMN2 splice enh	Rab9 prom act	KinaseGlo FLuc	FLuc counter
COc1ccc(-c2ccc(=O)n(Cc3c(F)cccc3Cl)n2)cc1	6%	3%	/	-2%	/	?
CC(C)(C)c1ccc(/C=N/OCC(=O)NCc2ccccc2)cc1	-1%	0%	-14%	-9%	1%	17µM*
COCCCNC(=O)c1ccc(Cn2c(SCc3cccc(C)c3)nc3cccnc32)cc1	/	/	/	/	/	11µM*
CN(C)c1ccc(C(=O)/C=C/c2cccnc2)cc1	15%	?	/	?	/	3µM*
N#C/C(=C\c1ccc([N+](=O)[O-])cc1)c1ccccn1	?	1.6µM*	/	?	-28%	?
CCOc1cc(C(=O)NC2=NCCS2)cc(OCC)c1OCC	0%	-4%	11%	4%	-2%	?
CCc1ccccc1NC(=O)c1ccc2c(c1)N(Cc1cc(C)ccc1C)C(=O)c1ccccc1S2(=O)=O	/	/	-2%	/	/	-2%
CCOC(=O)/C(C#N)=C\c1ccc(N2CCN(C)CC2)cc1	4%	-1%	1%	-3%	2%	12µM*
O=C(O)c1cccc(-c2ccc(/C=N/NC(=O)C3COc4ccccc4O3)o2)c1 (centres undefined)	9%	1%	-1%	-2%	-1%	24µM*
COc1ccc(C2(C(=O)c3ccccc3)C(=O)c3ccccc3C2=O)cc1	?	2µM*	/	?	/	4.8µM*
COC(=O)c1ccc(NC(=O)Nc2ccc(F)cc2F)cc1	?	?	20µM*	3.5µM*	-6%	7.6µM*
Cn1c(-c2cc3ccccc3oc2=O)nc2ccccc21	?	4.5µM*	/	3.5µM*	/	21µM*
Clc1ccc(Sc2cnc3ccccc3n2)cc1	/	/	-6%	/	-2%	15µM*
Cc1cc(NC(=O)NC(=O)c2ccc(F)cc2F)n[nH]1	?	0.5µM*	11µM*	0.56µM*	-7%	7.6µM*
COc1ccc2nc(NC(=O)c3ccc4ncsc4c3)sc2c1	5.8µM*	2.8µM*	?	1.8µM*	4%	1.1µM*
CC(C)c1ccc(C(=O)Nc2cc(-c3ccccc3F)nn2-c2ccccc2)cc1	/	/	/	/	/	-10%
CS(=O)(=O)N1CCC[C@@]2(CCN(c3ccccn3)C2)C1	/	/	-10%	/	0%	/
COC(=O)c1ccc(/C=C/c2ccc3cccc(OC(C)=O)c3n2)cc1	?	4µM*	16µM*	3.5µM*	?	3.8µM*
Cc1ccc2c(COC(=O)c3ccccc3Cl)cc(=O)oc2c1	15µM*	?	/	19%	/	0.85µM*
COc1ccc(NS(=O)(=O)c2cccc(-c3nnc(-c4ccccc4)o3)c2)cc1	-4%	-1%	-20%	-4%	-5%	-17%
CCC(=O)NC(c1cccs1)c1cc(Br)c2cccnc2c1O (centres undefined)	/	-37%	/	-41%	/	0%
C[C@H]1Cc2c(-c3ccccc3)nc3c(c2CO1)CN(S(=O)(=O)c1ccc2c(c1)OCCN2C)CC3	/	/	-4%[9.22 µM]	/	-7%[7.66 µM]	/
Cc1[nH]n(C(N)=S)c(=O)c1N=Nc1ccc(S(=O)(=O)N2CCCCCC2)cc1	4%	7%	-20%	3%	-7%	5.4µM*
C[C@H](NC(=O)CNC(=O)[C@@H](NC(=O)[C@H](Cc1ccccc1)NC(=O)CNC(=O)CNC(=O)[C@@H](N)Cc1ccccc1)[C@@H](C)O)C(=O)N[C@@H](CCCN=C(N)N)C(=O)N[C@@H](CCCCN)C(=O)N[C@@H](CO)C(=O)N[C@@H](C)C(=O)N[C@@H](CCCN=C(N)N)C(=O)N[C@H](CN)CCCCN	/	/	10%	/	/	/
CNc1c(NC(=O)c2cc(OC)cc(OC)c2)c(=O)oc2ccccc12	/	/	4%	/	/	-1%
SMILES	ELG1 genotox	NPC1 prom act	SMN2 splice enh	Rab9 prom act	KinaseGlo FLuc	FLuc counter
Cc1ccc(C(=O)CSc2nccn2-c2ccccc2)cc1	7%	14%	-1%	15%	-5%	?
Cc1ccccc1OCc1nc2ccccc2[nH]1	?	?	/	1.8µM*	13µM*	4.8µM*
COc1ccc(-c2noc(-c3ccccc3C(=O)Nc3cccnc3)n2)cc1OC	-3%	-1%	-17%	-2%	-1%	?
Cc1onc(-c2ccccc2)c1C(=O)Nc1sc2c(c1C#N)CCC(C)C2 (centres undefined)	-6%	0%	-14%	-3%	2%	?
O=C(N/N=C/c1cc(Br)cs1)c1c[nH]c2ccccc12	8%	?	/	24%	/	17µM*
CCOC(=O)c1c(C)[nH]c(N=Nc2ccccc2)c1C	12µM*	?	4%	?	2%	12µM*
Clc1ccc(/C=N/Nc2nc(Cl)nc3ccccc23)cc1	?	3%	29%	15%	-10%	13µM*
